Most compounds without a hit are left out; they make up all but 1.9% or so of the library.
MsrA act: bovine MsrA enzyme activators, primary screen, biochemical, absorbance, HTS; Methionine sulfoxide reductase A (Bos taurus); purified bovine MsrA, absorbance read-out; activation, % at 10.6 µM; 360,000 compounds, 0.3% hits; in the data active means activation above about 7.5%;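 further: 0% = vehicle and 100% = reference activator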
MOR-DOR ag-1: agonists of OPRM1-OPRD1 heterodimerization, primary screen, cell-based, luminescence; Mu-type opioid receptor (Homo sapiens) + Delta-type opioid receptor (Homo sapiens), …; cells; activation, % at 9.3 µM; 340,000 compounds, 0.3% hits; AID 504326, 2011;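 further: 0% = vehicle-treated cells and 100% = reference agonist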
HTR5A ag: HTR5A agonists in luminescence cell assay, primary screen, counter-screen for OPRM1-OPRD1 heterodimer agonist project, full-deck HTS. 5-hydroxytryptamine receptor 5A (Homo sapiens), P47898. cell-based. activation, % at 9.3 µM. 340,000 compounds, 0.61% hits; in the data active means activation mostly above about 9.5%, no sharp cut-off; inactive means mostly below about 7.6%;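 further: 0% = cells with vehicle only and 100% = reference agonist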
Target sequence (P47898 whole entry, looked up): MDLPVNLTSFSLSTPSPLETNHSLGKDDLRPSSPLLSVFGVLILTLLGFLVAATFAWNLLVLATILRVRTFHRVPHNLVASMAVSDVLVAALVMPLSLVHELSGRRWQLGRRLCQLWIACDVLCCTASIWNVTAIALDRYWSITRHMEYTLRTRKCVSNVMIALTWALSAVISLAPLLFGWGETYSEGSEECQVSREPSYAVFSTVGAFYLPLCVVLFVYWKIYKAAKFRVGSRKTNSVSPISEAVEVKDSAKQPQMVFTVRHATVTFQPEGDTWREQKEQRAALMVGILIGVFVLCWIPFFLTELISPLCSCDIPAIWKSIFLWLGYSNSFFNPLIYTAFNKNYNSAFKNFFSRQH
HTR5A inv ag: HTR5A inverse agonists in luminescence cell assay, primary screen, counter-screen for OPRM1-OPRD1 heterodimer inverse agonist project, full-deck HTS. 340,000 compounds, 0.083% hits. 5-hydroxytryptamine receptor 5A (Homo sapiens), P47898. inhibition, % at 9.3 µM. AID 504634, 2011. HTR5A cell line, inverse agonism; in the data active means inhibition mostly above about 23%, no sharp cut-off; inactive means mostly below about 18%;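 further: 0% = cells with DMSO and 100% = no-cell wells with DMSO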
MsrA inh: bovine MsrA enzyme inhibitors, primary screen, biochemical, absorbance, HTS; 360,000 compounds, 0.75% hits; AID 651718, 2012; inhibition, % at 15.5 µM; purified bovine MsrA, absorbance read-out; Methionine sulfoxide reductase A (Bos taurus); in the data active means inhibition above about 4.5%;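 further: 0% = vehicle wells with enzyme and 100% = reference inhibitor wells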
OPRM1-OPRD1 inv: inverse agonists of MOR-DOR heterodimerization, primary screen, cell-based, luminescence. Mu-type opioid receptor (Homo sapiens) + Delta-type opioid receptor (Homo sapiens), …. cell-based MOR-DOR heterodimer luminescence, inverse agonism. inhibition, % at 9.3 µM. 340,000 compounds, 0.21% hits; in the data active means inhibition above about 22%, passing the limit was not always enough;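 further: 0% = cells with DMSO and 100% = wells without cells with DMSO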
MOR-DOR ag-2: OPRM1-OPRD1 heterodimerization promoters, counter-screen for HTR5A agonist project, cell-based, luminescence. 800 compounds, 13% hits. shares compounds with HTR5A ag. U2OS counter-screen cells, complementation luminescence, 3 h. AID 504913, 2011. activation, % at 9.3 µM
HTR5A ag conf: HTR5A agonists, retest of hits, confirmation, cell-based, luminescence | shares compounds with HTR5A ag | HTR5A agonist cell assay | activation, % at 9.3 µM | 800 compounds, 17% hits | AID 504915, 2011; in the data active means activation above about 17%;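 further: 0% = cells with vehicle only and 100% = full reference agonist response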
An asterisk follows results filed as active; nt = no result shown. Unless noted, no stated cut-off is given here; in the data, active means activation above about 18%; inactive means the rest.

SMILES | MsrA act | MOR-DOR ag-1 | HTR5A ag | HTR5A inv ag | MsrA inh | OPRM1-OPRD1 inv | MOR-DOR ag-2 | HTR5A ag conf
N#Cc1ccc(OCCCN2CCC(C(O)(C3=CCCC3)c3ccccc3)CC2)cc1 (stereo not given) | nt | nt | nt | nt | 0 | nt | nt | nt
C[C@@H]1CN([C@H](C)CO)C(=O)c2cc(NC(=O)Nc3ccc(F)cc3)ccc2O[C@@H](C)CCCCO[C@@H]1CN(C)C(=O)CCCN(C)C | nt | nt | nt | nt | -1 | nt | nt | nt
O=C1OCCC1Sc1nnc(-c2cccs2)n1Cc1ccccc1 (stereo not given) | -3 | 8 | 15* | -3 | nt | -44 | -3 | -2
COC(=O)[C@]12C[C@H](CC(=O)NCC3CCCCC3)C(=O)N(Cc3ccccc3)C1=C[C@H](C(C)C)O[C@@H]2C1CC1 | nt | nt | nt | nt | 0 | nt | nt | nt
COc1ccccc1COCC(O)CNCC1(N2CCCCC2)CCCCC1 (stereo not given) | -1 | -2 | -2 | 5 | 0 | 12 | nt | nt
COc1cc2cnc(-c3ccsc3)cc2cc1OC | -2 | -3 | 22* | -64 | 2 | 18 | 1 | 2
COc1ccc2[nH]cc(CCNC(=O)C3CCCCC3)c2c1 | -1 | -1 | 52* | -145 | 0 | 7 | -2 | -7
COc1ccc(C)c2sc(N(CCN(C)C)C(=O)/C=C/c3cccs3)nc12 | -3 | 7 | 16* | -66 | 3 | -36 | 10 | 18*
CCOC(=O)c1ccc(NC(=S)NC2CCCC2)cc1 | -6 | -1 | 15* | 12 | -1 | 5 | 4 | 4
Cc1[nH]nc(-c2ccc(OCc3cnn(-c4ccccc4)c3)c(C)c2O)c1Oc1ccccc1 | -1 | 14 | 22* | -27 | 0 | -64 | 19* | 10
Cc1ccc(S(=O)(=O)NC(=O)C2(C)CCN2C(=O)Cc2cc(F)ccc2F)nc1 (stereo not given) | 1 | nt | nt | nt | 0 | nt | nt | nt
O=C(Nc1ccc2c(c1)OCO2)c1cnc2n(c1=O)CCS2 | -4 | -3 | -3 | -31 | 1 | 18 | nt | nt
COc1ccc(OC)c(-c2csc(NC(=O)Cn3[nH]c(=O)c4ccccc4c3=O)n2)c1 | 0 | 2 | 31* | -80 | -1 | -11 | 3 | 6
COc1ccc(NC(=O)O/N=C2/CCCc3ccc(OC)cc32)cc1 | -2 | -2 | 19* | -69 | -1 | 12 | 2 | 28*
CS(=O)(=O)c1ccc2nc(NC(=O)CCNC(=O)c3ccc([N+](=O)[O-])cc3)sc2c1 | 2 | 3 | 20* | -59 | 0 | -17 | 1 | 4
O=C1CC(c2ccccc2)Sc2ccccc2N1 (stereo not given) | -10 | -3 | 17* | -47 | 1 | 12 | 2 | 3
Cc1ccc2oc(=O)c3cnn(CC(=O)NC4CCCCC4C)c3c2c1 (stereo not given) | -10 | 0 | 21* | -54 | 0 | -2 | 1 | 0
CC(NC(=O)Cc1cccs1)C(c1cccs1)N1CCN(c2ccccc2)CC1 (stereo not given) | -3 | 3 | 1 | -3 | 0 | -16 | nt | nt
COc1cc(/C=C/c2ccc3cccc(O)c3n2)cc(OC)c1OC | -1 | -3 | -4 | 16 | 1 | 14 | nt | nt
C/C(=N/NC(=O)c1ccco1)c1ccc(Br)s1 | -6 | -1 | -4 | 22 | 4 | 4 | nt | nt
Fc1cccc(Cl)c1CSC1=NCCS1 | 1 | 2 | 2 | -12 | -1 | -17 | nt | nt
CN(CC(=O)Nc1ccc(Cl)c(C(F)(F)F)c1)C(=O)c1ccc2c(c1)NC(=O)CS2 | -13 | 0 | 16* | -24 | 0 | 2 | -1 | -1
CC(C)c1ccc(CN2CCC2(C)C(=O)Nc2cccc(Oc3ccccc3)c2)cc1 (stereo not given) | -3 | nt | nt | nt | 2 | nt | nt | nt
CC(=O)CCc1ccc(OCCCOc2cccc3cccnc23)cc1 | -11 | 2 | 23* | -19 | 0 | -11 | 1 | 13
CCn1c(-c2ccc(C)cc2)n[nH]c1=S | -4 | -3 | 2 | -10 | 0 | 15 | nt | nt
SMILES | MsrA act | MOR-DOR ag-1 | HTR5A ag | HTR5A inv ag | MsrA inh | OPRM1-OPRD1 inv | MOR-DOR ag-2 | HTR5A ag conf
CC(C)c1ccc(-c2nnn(Cc3nc4ccccc4s3)n2)cc1 | -8 | 4 | 21* | 2 | 1 | -18 | 3 | 1
CC(=O)OCC(=O)NCC1CCN(C(=O)C(=O)c2cc3ccccc3o2)CC1 | nt | nt | nt | nt | 2 | nt | nt | nt
COc1cc(CN2CCN(Cc3ccc([N+](=O)[O-])cc3)CC2)c([N+](=O)[O-])cc1OC | 0 | 2 | 15* | -16 | 2 | -11 | 2 | -1
COc1ccc(NC(=O)c2ccc3ncsc3c2)c2ccccc12 | -2 | -2 | 2 | 1 | 0 | 9 | nt | nt
C=CCCC1CN(Cc2ccc(OC)cc2)S(=O)(=O)c2c(F)cccc2O1 (stereo not given) | nt | nt | nt | nt | -1 | nt | nt | nt
O=C(O)CCC(=O)Nc1ccccc1C(=O)Nc1ccccc1 | -12 | 1 | 3 | 22 | 0 | -6 | nt | nt
CC(C)(C)NC(=O)COC(=O)c1c2c(nc3ccccc13)CCC2 | -3 | -2 | 8 | -22 | 0 | 9 | nt | nt
O=C(N/N=C/c1c[nH]c2ccccc12)c1cc(-c2ccccc2)n[nH]1 | -5 | 3 | -3 | 6 | 0 | -21 | nt | nt
CCCCCCCCCCn1c2c(c(=N)c3c1CCC3)CCC2 | 4 | 4 | 35* | -51 | -1 | -23 | 10 | 13
O=C(O)CNS(=O)(=O)Cc1ccccc1 | -1 | -2 | 1 | 1 | 1 | 11 | nt | nt
COC(=O)c1cc2c(c3c4ccccc4n(S(=O)(=O)c4cccc(C)c4)c13)C(=O)N(Cc1ccccc1OC)C2 | nt | nt | nt | nt | 1 | nt | nt | nt
COc1ccc(OC)c(NC(=O)c2cc(OC(C)=O)cc(C(=O)Nc3cc(OC)ccc3OC)c2)c1 | -10 | 3 | 18* | -68 | 0 | -14 | 0 | -4
CCN(c1cccc(C)c1)S(=O)(=O)c1nnc(NC(=O)c2ccco2)s1 | -4 | -2 | -1 | -1 | 3 | 10 | nt | nt
CCOC(=O)c1cnc2c3c(noc13)CCC2 | nt | nt | nt | nt | 2 | nt | nt | nt
C[C@@H]1C=CCCO[C@]12C(=O)N(Cc1ccccc1C(F)(F)F)c1cccc(Br)c12 | nt | nt | nt | nt | 1 | nt | nt | nt
Cc1ccc(OCCn2c(C)c(/C=N/n3cnnc3)c3ccccc32)cc1 | -3 | 0 | 21* | -31 | 1 | -1 | 10 | -1
COC(=O)C1=C(C)N(Cc2ccccc2C(F)(F)F)C(=NCc2cc(OC)c(OC)c(OC)c2)NC1CCc1ccccc1 (stereo not given) | nt | nt | nt | nt | -1 | nt | nt | nt
C[C@H]1CN([C@@H](C)CO)C(=O)c2c(c3ccccc3n2C)-c2ccccc2CO[C@H]1CN(C)C(=O)Nc1cccc(F)c1 | nt | nt | nt | nt | 0 | nt | nt | nt
O=[N+]([O-])c1ccc(S(=O)(=O)NN=C2CCCCC2)cc1 | -8 | -1 | 15* | -55 | -1 | 7 | 2 | 4

Source: PubChem (The Scripps Research Institute Molecular Screening Center)
